# From PubChem BioAssay
# In the library only some 4.1% were active in any assay of this set; here they are far more common.
# tim10-1 inh: growth inhibitors of tim10-1 mutant yeast. S. cerevisiae tim10-1 ts strain growth, BacTiter-Glo, 24 h. inhibition, % at 20 µM. hit rate 2.2% among 330,000. AID 463190;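 active = inhibition of at least 40%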;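 note: mutant grown at 25 °C; 0% = DMSO wells with yeast and 100% = wells holding no yeast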
# tim23-1 inh: inhibits growth of tim23-1 mutant yeast; hit rate 1.3% among 330,000; inhibition, % at 20 µM; S. cerevisiae tim23-1 growth, BacTiter-Glo luminescence, 24 h;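 active = growth inhibition of the mutant yeast at or above 50%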;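 note: temperature-sensitive mutant grown at 25 °C; plate controls were DMSO-treated mutant yeast for no effect and medium wells lacking yeast for full effect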
# NALP1 yeast inh: NALP1 inhibition; S. cerevisiae NALP1/ASC/caspase-1 growth, X-gal OD620, 72 h; inhibition, % at 10 µM; hit rate 0.61% among 280,000; in the data active = inhibition mostly above about 24%, no sharp cut-off; inactive = mostly below about 32%
# NALP3 yeast inh: inhibitors of NALP3 inflammasome in yeast | inhibition, % at 10 µM | hit rate 0.39% among 330,000 | Yeast reconstituted NLRP3/ASC/caspase-1, beta-gal luminescence, 24 h;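 active = inhibition of 50% or more; inactive = inhibition below 50%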;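 note: plate controls were induced DMSO wells for no effect and uninduced yeast grown without galactose for full effect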
# TIM10 inh: growth inhibitors of TIM10 yeast strain | S. cerevisiae TIM10 strain growth, BacTiter-Glo luminescence, 24 h | inhibition, % at 10 µM | hit rate 1.4% among 330,000 | AID 463195;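 active = inhibition of 40% or more at the single tested concentration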;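 note: wild-type TIM10 isogenic control strain grown at permissive 25 °C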
# PfHsp90 set2: reduces growth (ATP signal) of yeast expressing P. falciparum Hsp90; inhibition, % at 9.4 µM; hit rate 0.32% among 310,000; S. cerevisiae expressing PfHsp90, BacTiter-Glo ATP, 48 h; yeast lacking PDR1 and PDR3 efflux regulators; AID 504621;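 active = every replicate shows inhibition above about 80%, whatever the replicate mean, limit read from the data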;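 note: 0% = DMSO neutral controls and 100% = 20 µM radicicol positive controls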
# tim10-1 conf: tim10-1 yeast growth inhibition, confirmed; shares compounds with tim10-1 inh; S. cerevisiae tim10-1 ts strain growth, BacTiter-Glo, 24 h; inhibition, % at 20 µM; hit rate 56% among 7,400; AID 463213;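 active = inhibition of yeast growth at or above a set limit in either of two repeat tests at 20 µM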;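 note: tim10-1 mutant grown at permissive 25 °C to find synthetic lethal compounds; 0% = DMSO yeast wells and 100% = medium wells without yeast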
# tim10 confirm: confirmation of TIM10 yeast growth inhibitors. hit rate 63% among 4,600. inhibition, % at 10 µM. S. cerevisiae tim10 strain growth, BacTiter-Glo luminescence, 24 h. shares compounds with TIM10 inh;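 active = inhibition of yeast growth at or above a set limit in either of two replicates at 10 µM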;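 note: this counterscreen used the strain with wild-type TIM10; 0% = yeast with DMSO and 100% = medium wells lacking yeast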
# tim23-1 conf: tim23-1 yeast growth inhibition, confirmed; shares compounds with tim23-1 inh; hit rate 83% among 4,400; AID 463218; inhibition, % at 20 µM; S. cerevisiae tim23-1 growth, BacTiter-Glo luminescence, 24 h;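 active = inhibition above about 39% in either of two replicate wells at 20 µM, limit read from the data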;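 note: temperature-sensitive tim23-1 mutant grown at 25 °C; 0% = DMSO wells with yeast and 100% = medium wells without yeast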
# An asterisk follows results filed as active; x = not tested or not shown.
SMILES,tim10-1 inh,tim23-1 inh,NALP1 yeast inh,NALP3 yeast inh,TIM10 inh,PfHsp90 set2,tim10-1 conf,tim10 confirm,tim23-1 conf
Fc1ccc(CNC(=S)Nc2cccc(Cl)c2)cc1,47.6*,50.1*,22.2,14.3,37.5,-7.9,40.8*,x,51.8*
CC(C)OC(=O)n1c(=S)oc2ccccc21,53.3*,76.3*,-0.1,-3.9,47.0*,-39.4,36.8*,26.0,67.3*
CC1(C)Cc2ccccc2-c2nc3n(c(=O)c21)CCCS3,42.1*,50.8*,-3.1,-28.1,25.5,-18.9,33.0*,x,59.8*
Cc1cccnc1Nc1nc(-c2ccc(O)cc2)cs1,57.1*,75.4*,0.1,21.4,31.3,5.7,17.4,x,57.1*
COC(=O)[C@@H]1[C@@H](C#N)C2(c3ccccc3-c3ccccc32)N(c2ccc(Cl)cc2)N1C#N,49.8*,57.8*,6.8,6.1,43.6*,100.1*,36.2*,-3.5,63.3*
N/C(Cc1ccc(Cl)cc1Cl)=N\OC(=O)c1ccccc1F,62.6*,64.8*,29.6,4.4,81.4*,3.5,14.1,87.6*,52.5*
CCOCCCNS(=O)(=O)c1ccc(NC(=O)C2CC(=O)N(c3ccc(C)cc3)C2)cc1 (centres undefined),4.8,-4.5,11.1,21.3,12.2,-78.8,x,x,x
Cc1[nH]c2ccccc2c1C(c1ccccn1)N1CCCC1 (centres undefined),-1.5,4.4,-16.5,9.3,4.8,7.4,x,x,x
Cc1ccc(SCC(=O)OCC(=O)NC(C)c2ccc(Br)cc2)cc1 (centres undefined),23.3,6.8,-4.5,11.0,-4.4,-37.0,x,x,x
O=C(O/N=C(\c1ccccc1)c1ccncc1)c1ccccc1F,50.1*,50.5*,-4.2,9.8,29.6,6.5,37.2*,x,61.0*
O=S(=O)(c1ccc2c(c1)CCC2)N1CCNCC1,-9.6,2.9,x,25.7,-3.8,3.7,x,x,x
C=C(C)CN(CC)C(=O)CN1C(=O)NC2(CCCc3ccccc32)C1=O (centres undefined),0.0,0.7,-0.3,0.7,9.4,-3.3,x,x,x
C/C(=N\NC(=O)c1ccc(CN2CCc3ccccc3C2)cc1)c1ccccc1O,46.5*,74.1*,0.6,13.5,45.3*,20.5,29.2,48.2*,78.6*
CC(C)C(Cl)=NOC(=O)Nc1ccc(F)cc1,x,x,x,x,x,-8.5,x,x,x
CC12CCC(C(=O)N(CSC(=S)N/N=C\c3ccccc3O)C1=O)C2(C)C (centres undefined),47.3*,65.7*,-7.2,32.6,44.1*,8.5,24.3,38.0*,56.6*
Cc1ccc(Nc2nc3ccc(Cl)cc3n3cnnc23)cc1F,62.7*,50.6*,0.6,18.3,12.6,16.3,19.8,x,19.7
Cc1nn(-c2ccccc2)c(C)c1NC(=O)COC(=O)CC(C)c1ccccc1 (centres undefined),16.7,10.5,x,2.8,6.9,9.6,x,x,x
COc1ccc(C2C3C=CCC(c4cccc(-c5ccc(C)cc5)c4)C3C(=O)N2Cc2ccccc2)cc1Cl (centres undefined),45.7*,53.0*,-0.6,8.6,55.8*,-4.9,40.2*,22.2,53.5*
COC(=O)c1ccc2c(c1)C(C)(C)C(/C=C/c1ccc(O)cc1)=[N+]2C,66.9*,73.4*,52.0*,24.9,55.5*,41.8,63.6*,55.0*,68.3*
Cc1ccc(C(=O)/C=C/c2cn(CN3CCN(C)CC3)c3ccccc23)cc1,52.1*,56.4*,-8.8,33.4,59.8*,-11.2,37.8*,55.2*,-93.2
Cc1cccc(N(C(=O)CNC(=O)c2ccco2)C(C(=O)NC2CCCC2)c2cccnc2)c1C (centres undefined),-6.0,8.5,9.0,3.9,-5.5,13.0,x,x,x
O=C(Nc1ccccc1)/C(=C\c1ccc(F)cc1)NC(=O)c1ccco1,-4.7,4.2,9.6,-10.9,-0.3,-23.9,x,x,x
Cc1cccc(-c2nnc(SCC(=O)c3ccc(O)cc3O)n2C)c1,-9.9,-6.9,-23.6,24.0,-22.3,-27.6,x,x,x
O=C(Nc1nc2c(s1)CCc1ccccc1-2)c1ccco1,54.9*,58.0*,-4.5,-6.7,41.1*,-48.3,49.2*,47.3*,61.3*
O=C(CCS(=O)(=O)Cc1ccccc1F)N1CCc2ccccc2C1,15.5,25.1,3.7,0.9,9.2,-10.6,x,x,x
SMILES,tim10-1 inh,tim23-1 inh,NALP1 yeast inh,NALP3 yeast inh,TIM10 inh,PfHsp90 set2,tim10-1 conf,tim10 confirm,tim23-1 conf
CS(=O)(=O)N1CCCC(C(=O)Nc2ccc(F)c(F)c2)C1 (centres undefined),-13.6,1.2,x,5.2,7.3,29.5,x,x,x
Cc1ccc(CCNC(=O)C2CCN(S(=O)(=O)N3CCOCC3)CC2)cc1,20.8,7.2,20.3,0.8,4.5,29.7,x,x,x
CCOc1ccccc1N1CCN(C(=S)NCc2ccco2)CC1,17.2,26.2,26.0,11.4,10.3,15.3,x,x,x
COc1ccccc1Nc1nc(NCCCN(C)C)nc(N)c1[N+](=O)[O-],12.2,10.5,17.2,0.5,-2.3,-9.6,x,x,x
CCCC(=O)Nc1ccc(Sc2ccc([N+](=O)[O-])cc2)cc1,42.5*,51.3*,31.8,30.2,54.5*,3.8,25.2,41.2*,43.0*
Cc1ccc(O)c(O)c1,9.0,12.1,x,x,-9.8,x,x,x,x
CN(Cc1ccccc1)C(=O)c1ccc(NC(=O)Cc2ccc(NC(=O)C3CCN(C(=O)CCc4ccccc4)CC3)cc2)cc1,x,x,x,x,x,-17.6,x,x,x
N/C(=N\OC(=O)c1cccc2ccccc12)c1ccc(Br)cc1,66.5*,63.4*,5.7,21.3,69.1*,16.3,61.0*,69.1*,68.3*
CC1=C(C)/C(=N\OS(=O)(=O)c2ccccc2)C=CC1=O,94.5*,50.5*,7.1,35.8,94.6*,105.8*,92.8*,9.4,94.2*
Fc1ccc(NC(=S)Nc2cccc3ccccc23)cc1,43.3*,52.1*,-10.9,20.6,24.2,-5.9,27.2,x,44.8*
COc1ccc(-c2ccc(SCC(=O)N3CC(=O)Nc4ccccc43)nn2)cc1,-9.1,3.5,16.6,15.8,2.2,-8.8,x,x,x
Cc1cccc(NS(=O)(=O)c2ccc(-c3cnc(C4CC4)o3)cc2)c1C,58.5*,68.9*,-21.7,23.5,19.0,-21.3,51.6*,x,51.7*
S=C(NCc1ccncc1)Nc1cccc(Cl)c1,18.3,7.8,24.5,-6.0,9.7,8.3,x,x,x
O=C(COC(=O)/C=C/c1ccccc1)NCCNC(=O)COC(=O)/C=C/c1ccccc1,12.4,15.9,x,2.6,7.7,-9.1,x,x,x
C=CCn1c(=O)/c(=C/c2ccc(Cl)cc2)s/c1=C(/C#N)c1nnc2n1CCCCC2,57.5*,63.3*,3.2,-0.2,48.9*,-12.2,33.0*,44.3*,57.5*
